“And” between values parts separate entries of the source, which are not always exact repeats. Equal values may be shown once. Inconclusive results are not listed. Entries that show only a call come without a potency. The source holds several records for some structures; these can differ, active in one and inactive in another. The source made the active and inactive calls. Calls follow the shape of the dose curve; as a rule, active = well fitted cell-killing curve with a large enough effect in the repeat runs; inconclusive = weak or mixed curves, or effect the other way; inactive = flat fitted curve, though single readings scatter.
Potency is read from the fitted curve at half-maximal effect.

This assay in a line: qHTS assay to identify small molecule that activate the aryl hydrocarbon receptor (AhR) signaling pathway - cell viability counter screen (AID 743086). Also: nearly all actives have a fitted effect of over 45% in size. Particulars: HepG2-AhR-luc viability, CellTiter-Fluor, 24 h; series mostly up to 70.3 µM. From the text: U.S. Tox21 Program National Center for Advancing Translational Sciences [NCATS] NIH Chemical Genomics Center [NCGC] U.S. Environmental Protection Agency [EPA] National Institutes of Environmental Health Sciences [NIEHS] National Toxicology Program [NTP] U.S. Food and Drug Administration [FDA] Tox21 Assay overview: The Aryl hydrocarbon Receptor (AhR), a member of the family of basic helix-loop-helix transcription factors, is crucial to adaptive responses to environmental changes. AhR mediates cellular responses to environmental pollutants such as aromatic hydrocarbons through induction of phase I and II enzymes but also interacts with other nuclear receptor signaling pathways A cell based HepG2-AhR-luc assay (HG2L7.5c1 cell line, developed by Dr. Michael S. Denison, University of California at Davis) was used to assess the activation of AhR. HepG2 (human hepatocellular carcinoma) cells were stably transfected with an Ah receptor-responsive firefly luciferase reporter gene plasmid containing 20 dioxin responsive elements and luciferase reporter gene. Increased luciferase activity can be used to identify the compounds that induce AhR activation. The cytotoxicity of the compounds screened against the HepG2-AhR-luc cell line was tested in parallel by measuring the cell viability using CellTiter-Fluor assay in the same wells.
Tox21 Assay Protocol Summary: 4000 cells in 5 uL/well were dispensed into white wall/solid bottom 1536-well plates using a Multidrop Combi (Thermo Fisher Scientific Inc., Waltham, MA) dispenser. After the assay plates were incubated at 37C for 5 h, 23 nL of compound or DMSO vehicle was transferred to the assay plates by a pintool station (Kalypsys, San Diego, CA). The plates were incubated at 37C for 24 hr. For cell viability measurement, 1 ul/well of CellTiter-Fluor reagent (Promega, Madison, WI) was added into the assay plates using a Flying Reagent Dispenser (FRD) (Aurora Discovery, CA),and then the assay plates were incubated at 37C for 30 min. The fluorescence intensity in the plates was measured using a ViewLux plate reader (PerkinElmer, Shelton, CT), followed by the addition of 4 uL of ONE-Glo Luciferase Assay reagent (Promega) using an FRD (Aurora Discovery). After the assay plates were incubated at room temperature for 30 min, luminescence intensity was measured using a ViewLux plate reader (Perkin Elmer).
A general note: In qHTS, concentration-response curves come from the screen itself.
As to `CCN`, the Potency result is “inactive”.
With `CCN(CC)c1c([N+](=O)[O-])cc(C(F)(F)F)c(N)c1[N+](=O)[O-]` the entry was “inactive”; with `CC(=O)Nc1ccc2c(c1)Cc1ccccc1-2`, “inactive”; with `N#C/C=C/C#N`, “inactive”.
Turning to `CC(c1ccc(O)cc1)c1ccc(O)cc1`, the Potency result is “inactive”.
Turning to `Oc1ccc(C(c2ccc(O)cc2)(C(F)(F)F)C(F)(F)F)cc1`, the Potency entry is “inactive”.
As for `C[C@]12Cc3nonc3C[C@@H]1CC[C@@H]1[C@@H]2CC[C@@]2(C)[C@H]1CC[C@]2(C)O`, the entry is “inactive”.
`CC1(C)[C@H](C(=O)O[C@H](C#N)c2cccc(Oc3ccccc3)c2)[C@@H]1/C=C(\Cl)C(F)(F)F`: the Potency result was “inactive”.
Turning to `CN(C)CCc1c[nH]c2ccc(O)cc12`, the Potency entry is “inactive”.
Turning to `BrCBr`, the Potency result is “inactive”.
As to `CCCN(CC)CC1COC2(CCC(C(C)(C)C)CC2)O1` (stereo not given), the Potency result was “inactive”.
With `N#CNC#N`, the Potency entry is “inactive”.
With `C[C@]12CC[C@@H]3c4ccc(OC(=O)N(CCCl)CCCl)cc4CC[C@H]3[C@@H]1CC[C@@H]2O`, the Potency entry is “inactive”.
Regarding `O=C(CCl)Nc1ccccc1`, the Potency is 61.1 µM (active).
Take `CN(C)C(=S)S`: the Potency entry is “inactive and 21.7 µM (active)”.
With `CC(=O)/C=C/c1ccc2c(c1)OCO2` the entry was “inactive”.
With `CC(C)(C)c1cc([N+](=O)[O-])cc(C(C)(C)C)c1O`, the Potency result was “inactive”.
As for `CC(=O)[O-].[Tl+]`, the entry is “inactive”; as for `COc1ccc(N)cc1N`, 63.1 µM (active) and inactive.
Turning to `Cc1cc(N=Nc2ccccc2C)ccc1N`, the Potency is 5.45 µM (active) and 2.73 µM (active).
Consider `COC12CC[C@@]3(C[C@@H]1C(C)(O)C(C)(C)C)[C@H]1Cc4ccc(O)c5c4[C@@]3(CCN1CC1CC1)[C@H]2O5` (stereo not given in full), for which the Potency was 60.7 µM (active).
With `Clc1ccc(COC(Cn2ccnc2)c2ccc(Cl)cc2Cl)cc1` (stereo not given) the figure was 15.3 µM (active); with `CC(C)[C@H](C(=O)O[C@H](C#N)c1cccc(Oc2ccccc2)c1)c1ccc(Cl)cc1`, “inactive”; with `CN(C)C(=S)[S-].CN(C)C(=S)[S-].[Cu+2]`, 8.36 µM (active).
For `O=C(CBr)c1ccc(O)cc1`, the Potency result is “inactive”.
As for `O=C(NC(=O)c1c(F)cccc1F)Nc1cc(Cl)c(OC(F)(F)C(F)F)c(Cl)c1`, the entry is “inactive”; as for `O=C(O)c1cc[c]([Hg][Cl])cc1`, “inactive”; as for `N#CCCC(Br)(C#N)CBr` (stereo not given), “inactive”.
As to `COC(=O)N(C(=O)N1CO[C@@]2(C(=O)OC)Cc3cc(Cl)ccc3C2=N1)c1ccc(OC(F)(F)F)cc1`, the Potency result is “inactive”.
With `Fc1ccc(Oc2ccnc3cc(Cl)cc(Cl)c23)cc1`, the Potency entry was “inactive”.
As to `COc1ccc(/C(=C/C(=O)N2CCOCC2)c2ccc(Cl)cc2)cc1OC`, the Potency result is “inactive”.
With `Clc1ccc(-c2ccc(Cl)c(Cl)c2Cl)c(Cl)c1Cl` the entry was “inactive”; with `CCCCCCCCCC[N+](C)(C)CCCCCCCCCC`, “inactive”; with `O=[N+]([O-])c1cc([N+](=O)[O-])c2ccccc2c1`, “inactive”.
In the case of `CC(C)Oc1cccc(NC(=O)c2ccccc2C(F)(F)F)c1`, the Potency entry was “inactive”.
With `CNC(C)Cc1ccc2c(c1)OCO2` (stereo not given) the entry was “inactive”; with `CC(C)CCCCCCCOP(=O)(Oc1ccccc1)Oc1ccccc1`, “inactive”; with `CCc1nn(C)c(C(=O)NCc2ccc(C(C)(C)C)cc2)c1Cl`, “inactive”.
As to `O=c1ssc(Cl)c1Cl`, the Potency result was “inactive”.
In the case of `Clc1ccc(CCC(Cn2ccnc2)Sc2c(Cl)cccc2Cl)cc1` (stereo not given), the Potency result is “inactive”.

The values above are taken from PubChem BioAssay (Tox21).
